Inconclusive results are not listed. The source made the active and inactive calls. The call rests on the fitted dose curve; in most records, active means well fitted cell-killing curve with a large enough effect; inconclusive means small, poorly fitted or top-dose-only effect, or effect the other way; inactive means flat fitted curve, though single readings scatter. *1 amine or outer side, *2 acyl side, *3 side chain or, on linkers, in order; H or OH if unused. Where a SMILES comes first, the peptide text is derived from it. Bridges are numbered along the chain shown (N, C = ends). [ ]: non-standard residue; d: D form. The star is where a group is joined. ξ: configuration not given here. X10 = NC1=NCCC(C(N[*:1])C(=O)[*:2])N1; ΔAla(3-NHCONH2) = NC(=O)NC=C(N)C(=O)O; ξβ3hOrn = NCCCC(N)CC(=O)*; Dap = NC[CH](N)C(=O)O
Test system: Tov112D
Assay: Primary qHTS to identify gynecologic anti-cancer compounds using libraries of approved drugs and bioactive compounds (AID 1345084); further: nearly all actives have a fitted effect of over 55% in size
Settings: Gynecologic cancer cell panel viability, ATPlite luminescence, 48 h; series mostly up to 57.5 µM; activity change, negative = cytotoxicity: at the top concentration
Summary of the method: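 ATP-based viability (ATPlite), 1,000 cells/well, 16 h pre-incubation, 48 h compound at 37 C, 5% CO2, 15 min RT before read.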
On the % scale 0 is the no-effect control and ±100 the full control effect.

Row | Compound | activity change, negative = cytotoxicity
1 | Cc1nc(C2CCCCC2)c(-c2ccc(S(N)(=O)=O)c(F)c2)o1 | 5.62% (inactive)
2 | CCCC(=O)O[C@]1(C(=O)CCl)[C@@H](C)C[C@H]2[C@@H]3CCC4=CC(=O)C=C[C@]4(C)[C@@]3(F)C(=O)C[C@@]21C | -7.45% (inactive)
3 | NCCCC(N)CC(=O)NCC1NC(=O)C(CO)NC(=O)C(N)CNC(=O)C(C2CCN=C(N)N2)NC(=O)C(=CNC(N)=O)NC1=O (stereo not drawn) (H-[Dap]S[Dap](ξβ3hOrn)[ΔAla(3-NHCONH2)][X10]; lactam 1-C; configuration not given here) | 4.39% [at 0.462 µM] (inactive)
4 | CC(C)(C)C1CCC(CC2=C(O)c3ccccc3C(=O)C2=O)CC1 (stereo not drawn) | 5.91% (inactive)
5 | Cc1ncc([N+](=O)[O-])n1C | -1.01% (inactive)
6 | Cc1c(N)cccc1C(F)(F)F | 4.75% (inactive)
7 | Cc1cc(=O)oc2cc(O[C@@H]3SC[C@@H](O)[C@H](O)[C@H]3O)ccc12 | 6.44% (inactive)
8 | CC(NC(CCc1ccccc1)C(=O)O)C(=O)N1C(=O)N(C)CC1C(=O)O (stereo not drawn) | 5.32% (inactive)
9 | CCCN(CCC)C(=O)C(CCC(=O)OCCCN1CCN(CCOC(=O)Cc2c(C)n(C(=O)c3ccc(Cl)cc3)c3ccc(OC)cc23)CC1)NC(=O)c1ccccc1 (stereo not drawn) | 15.4% (inactive)
10 | Nc1ccc([N+](=O)[O-])c(C(F)(F)F)c1 | 5.22% (inactive)
11 | CN(C)CCCOC1(Cc2ccccc2)CCCCCC1 | 2.92% (inactive)
12 | CCOC(=O)C1=C(C)NC(C)=C(C(=O)OCC)C1c1ccccc1/C=C/C(=O)OC(C)(C)C | -2.96% (inactive)
13 | C[C@H]1C[C@H](O)c2ccsc2S1(=O)=O | 0.466% (inactive)
14 | O=C(CCCl)NCCc1ccccc1 | 10.9% (inactive)
15 | Nc1c(I)cc(I)c(C(=O)N(CCC(=O)O)c2ccccc2)c1I | -1.79% (inactive)
16 | CC(CC1c2ccccc2CCc2ccccc21)CN(C)C (stereo not drawn) | -22.1% (inactive)
17 | C=CCNc1nc(NCC=C)nc(N2CCN(C(c3ccc(F)cc3)c3ccc(F)cc3)CC2)n1 | -24.1% (inactive)
18 | O=C1CCCc2c(O)cccc21 | 1.22% (inactive)
19 | O=c1[nH]c(=O)n([C@H]2O[C@H](CO)[C@@H](O)[C@@H]2O)cc1/C=C\Br | 17.1% (inactive)

Row | Compound | activity change, negative = cytotoxicity
20 | N#CSCC(=O)O | 3.56% (inactive)
21 | CN1Cc2cc(C(=O)N3CCC(C4CCNCC4)CC3)ccc2NC(CC(=O)O)C1=O (stereo not drawn) | 4.51% (inactive)
22 | CCCC(=O)OCOC(=O)C1=C(C)NC(C)=C(C(=O)OC)C1c1cccc(Cl)c1Cl (stereo not drawn) | 0.934% (inactive)
23 | NC(=O)NS(=O)(=O)c1ccc(Cl)cc1 | 3.16% (inactive)
24 | CN(C)CCOC(c1ccccc1)c1ccc(Br)cc1 (stereo not drawn) | -16.5% (inactive)
25 | COc1ccc2c(c1)CCCC2=O | 7.6% (inactive)
26 | Cc1ccc(C(=O)Oc2ccc(C(O)CNC(C)(C)C)cc2OC(=O)c2ccc(C)cc2)cc1 (stereo not drawn) | -1.94% (inactive)
27 | Cn1c(=O)c2c(ncn2CC(=O)O)n(C)c1=O | 17.5% (inactive)
28 | Clc1ccc2c(c1)N=C(N1CCNCC1)c1ccccc1N2 | 6.91% (inactive)
29 | CCOC(=O)N1CCC(n2c(=O)[nH]c3cc(Cl)ccc32)CC1 | 2.53% (inactive)
30 | O=C(OCC(O)CO)c1ccccc1Nc1ccnc2c(C(F)(F)F)cccc12 (stereo not drawn) | -5.64% (inactive)
31 | CC1CCCCN1CCCOC(=O)c1ccc(OC2CCCCC2)cc1 (stereo not drawn) | 1.68% (inactive)
32 | CCCCC(O)/C=C(C)/C=C/C=C/C(=O)N1CCCC1=O (stereo not drawn) | -1.16% (inactive)
33 | CCCCN(CCN(CCCC)C(=O)N1CCOCC1)C(=O)N1CCOCC1 | -1.72% (inactive)
34 | CCCCCC(=O)O[C@]1(C(C)=O)CC[C@H]2[C@@H]3CCC4=CC(=O)CC[C@]4(C)[C@H]3CC[C@@]21C | -5.38% (inactive)
35 | O=[N+]([O-])c1ccc(-c2nc(-c3ccc(F)cc3)c(-c3ccncc3)[nH]2)cc1 | 17.5% (inactive)
36 | Cc1ccc2ccc(Cl)cc2n1 | 7.82% (inactive)
37 | CCCCN(CCCC)C(C(N)=O)c1ccc(OC)cc1 (stereo not drawn) | -10.9% (inactive)
38 | CC(C)OC(=O)c1cc2c(OCC(O)CNC(C)(C)C)cccc2[nH]1 (stereo not drawn) | 12.8% (inactive)

From PubChem BioAssay (NCATS)
